In PMC4336329 (PLoS ONE, 2015):
Out of some 310,000 compounds screened, about 14,000 (4.5%) showed an effect of 50% or more. The effect is printed as a negative number. Only a selection was taken, and strong results are over-represented in it overall.

molecular target: human ether-à-go-go-related gene (hERG) potassium channel (human, UniProt Q12809); assay: primary screen, population patch clamp on CHO cells stably expressing hERG; higher = less effect of the substance
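Note: peak tail current of the secondary pulse compared with the same well before compound.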

human ether-à-go-go-related gene (hERG) potassium channel, sequence (Q12809 whole entry, looked up): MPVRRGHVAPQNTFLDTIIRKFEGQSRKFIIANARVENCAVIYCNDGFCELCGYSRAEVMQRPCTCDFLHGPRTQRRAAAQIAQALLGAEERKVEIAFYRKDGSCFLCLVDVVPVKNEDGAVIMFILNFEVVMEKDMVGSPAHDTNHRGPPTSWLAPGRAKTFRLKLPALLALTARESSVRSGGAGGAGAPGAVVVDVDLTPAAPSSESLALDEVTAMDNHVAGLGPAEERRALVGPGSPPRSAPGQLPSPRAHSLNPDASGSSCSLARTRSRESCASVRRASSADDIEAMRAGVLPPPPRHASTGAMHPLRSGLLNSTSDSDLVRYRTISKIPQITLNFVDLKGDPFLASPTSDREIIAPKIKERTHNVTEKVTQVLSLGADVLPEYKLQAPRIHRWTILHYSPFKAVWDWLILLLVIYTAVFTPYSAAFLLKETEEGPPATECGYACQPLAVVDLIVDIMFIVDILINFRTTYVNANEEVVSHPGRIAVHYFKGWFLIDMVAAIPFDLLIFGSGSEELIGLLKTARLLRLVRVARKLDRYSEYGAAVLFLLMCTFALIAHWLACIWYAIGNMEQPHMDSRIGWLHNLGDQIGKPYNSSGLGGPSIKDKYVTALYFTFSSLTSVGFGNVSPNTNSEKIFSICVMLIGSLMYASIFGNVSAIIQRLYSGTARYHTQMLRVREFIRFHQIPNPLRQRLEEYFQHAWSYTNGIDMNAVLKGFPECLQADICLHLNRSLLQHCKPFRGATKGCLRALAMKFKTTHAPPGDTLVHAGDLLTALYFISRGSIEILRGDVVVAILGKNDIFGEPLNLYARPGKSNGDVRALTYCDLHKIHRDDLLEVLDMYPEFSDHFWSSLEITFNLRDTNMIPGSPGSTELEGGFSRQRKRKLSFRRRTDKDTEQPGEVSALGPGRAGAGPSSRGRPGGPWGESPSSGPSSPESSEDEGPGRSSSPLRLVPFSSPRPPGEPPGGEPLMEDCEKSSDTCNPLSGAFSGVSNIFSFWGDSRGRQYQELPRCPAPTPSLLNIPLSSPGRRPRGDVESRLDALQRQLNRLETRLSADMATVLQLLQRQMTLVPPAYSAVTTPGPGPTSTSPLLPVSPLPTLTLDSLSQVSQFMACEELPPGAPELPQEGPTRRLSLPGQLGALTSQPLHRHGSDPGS

Row | SMILES | hERG current change (%, negative = inhibition) at 10uM [%]
1 | Cc1c(C(=O)NCc2ccco2)cccc1[N+](=O)[O-] | -6.07
2 | O=c1[nH]c(=O)n(CCC2=CCCCC2)c(O)c1/C=N/N1CCOCC1 | -21.6
3 | Cc1cc(NC(=O)CN2C(=O)NC(C)(c3ccc(Cl)cc3)C2=O)no1 (stereo not drawn) | 39.2
4 | COc1ccc(C2=NN(C(=O)CN3CCCCC3)C(c3ccc(OC)cc3)C2)cc1 (stereo not drawn) | -40.1
5 | Cc1ccc(C(=O)N2CCN(c3cccc(Cl)c3)CC2)cc1C | -13.4
6 | O=C(CN1CCOCC1)Nc1ccc(N2CCN(c3ccccc3)CC2)c(F)c1 | 2.59
7 | CCC(C)[C@H](NC(=O)N1CC(=O)Nc2ccccc21)C(=O)N[C@H](C(=O)O)c1ccccc1 (stereo partly drawn) | 7.19
8 | COc1cccc(C2c3[nH]c4ccccc4c3CCN2Cc2cccn2-c2ncccn2)c1 (stereo not drawn) | -76.1
9 | O=C(CSc1nc2c(c(=O)n1-c1ccc(F)cc1)SCC2)Nc1ccc2c(c1)OCO2 | -2.35
10 | Cc1[nH]c(-c2ccc(F)cc2)cc1C(=O)N1CCN(c2ccc(Cl)cc2)CC1 | -13.4
11 | c1ccc(Cn2c(CNc3nc4ccccc4n3CCN3CCOCC3)nc3ccccc32)cc1 | -84.3
12 | C=CCn1c(CSCc2ccccc2)nnc1SCC(=O)N1CCN(c2ccccc2)CC1 | -23.6
13 | COc1ccccc1NC(=O)N1CCN(c2ccc(F)cc2)CC1 | -18.7
14 | CC(=O)c1ccc(OCC(O)CN2CCc3ccccc3C2)cc1.Cl (stereo not drawn) | -41.9
15 | COc1ccc(NC(=O)c2sccc2OS(=O)(=O)N(C)C)cc1 | 11.2
16 | Cc1ccc2c(CN3CCN(C(=O)c4ccco4)CC3)cc(=O)oc2c1C | -48.6
17 | Cc1ccc(OCC(=O)N2N=C(c3ccc(Cl)cc3)CC2c2ccco2)c([N+](=O)[O-])n1 (stereo not drawn) | -63.3
18 | C=CCSc1nc2c(c(=O)[nH]1)C(C(C)C)C(C#N)=C(N)O2 (stereo not drawn) | 3.05
19 | Cc1ccc(NC(=O)CSc2nc3ccccc3c(=O)n2CCCC(=O)NCC2CCCO2)cc1 (stereo not drawn) | -0.641
20 | O=C(NCCc1ccccc1)C1CCN(Cc2ccccc2F)CC1.O=C(O)C(=O)O | 1.53
21 | CCOC(=O)c1c(NC(=O)Cc2ccccc2)sc2c1CCN(CC)C2.Cl | -65.3
22 | CC(NC(N)=O)C(=O)OCC(=O)c1ccc(-c2ccccc2)cc1 (stereo not drawn) | 10.8
23 | Cc1ccc(NC(=O)CSc2nnc(-c3ccncc3)s2)cc1 | 5.52
24 | O=C(Nc1cc(C(F)(F)F)ccc1-n1cnc2ccccc21)c1ccccc1 | -32
